Screening results from PubChem.
HepG2 viability: counter-screen for TGF-b inhibitors: cytotoxicity in HepG2 cells; HepG2 CAGA-GFP viability, ATP luminescence, 18 h; Potency, µM (doses to about 46.1 µM), inactives show at the top dose activity change, negative = cytotoxicity, most hits filed as cytotoxic; 410,000 tested, 0.76% active; AID 588856; note: potency is the fitted concentration of half-maximal effect
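HepG2 CAGA-GFP cells (1000/well, DMEM with 1% FBS) received compound, then TGF-beta at 500 pg/mL final, and were incubated 18 hours at 37 degrees C. Viability was read by CellTiter-Glo luminescence. Media-only wells were set as complete cell-killing and DMSO as no toxicity.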
TGFb SMAD3 inh: blocks TGF-b signaling; HepG2 CAGA-GFP TGF-b/SMAD3 reporter, GFP fluorescence, 18 h; TGF-beta stimulated, 500 pg/mL final; Potency, µM (top dose mostly 46.1 µM), for the others: at the highest dose activity, negative = inhibition, usual class: inhibitors; 410,000 tested, 1.2% active; AID 588855; note: potency is the fitted concentration of half-maximal effect; % is set by controls: 0 for no effect and ±100 for the full control effect; nearly all actives have a fitted effect of over 65% in size
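HEPG2 CAGA-GFP, 1000 cells/well; 2 h settle, 37 C; cpd via pin tool; TGF-b 500 pg/mL final; 18 h, 37 C; GFP imaging ex488/em500-530; %Activity normalised to -TGF-b and +DMSO controls; CRC fit, curve class.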
TDP1 cell CPT: growth inhibition of DT40 Tdp1-/-;hTDP1 cells with camptothecin (screen for TDP1 inhibitors); chicken DT40 Tdp1-/-;hTDP1 cells + 20 nM CPT, ATP luminescence, 48 h; Potency, µM (titrated, usually from 46.2 µM), inactives show top-dose activity change, negative = growth inhibition, actives largely listed as inhibitors; 420,000 tested, 12% active; note: potency is the fitted concentration of half-maximal effect; % is set by controls: 0 for no effect and ±100 for the full control effect; nearly all actives have a fitted effect of over 55% in size
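Chicken DT40 Tdp1-/- cells stably complemented with human TDP1 were seeded at 400 cells/well in medium containing 20 nM camptothecin, exposed to pin-transferred compounds, and grown at 37 °C for at least 48 hr. Viability was read as ATP luminescence.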
ASM inhibitor: inhibitors of human secretory acid sphingomyelinase; 340,000 tested, 0.006% active; Potency, µM (titrated, usually from 57.5 µM), for the others: at the highest dose activity change, negative = inhibition, usual class: inhibitors; P17405; placental ASM, HMU-PC fluorogenic substrate, 60 min; note: potency is the fitted concentration of half-maximal effect
Target sequence (P17405 47-631 limits assumed): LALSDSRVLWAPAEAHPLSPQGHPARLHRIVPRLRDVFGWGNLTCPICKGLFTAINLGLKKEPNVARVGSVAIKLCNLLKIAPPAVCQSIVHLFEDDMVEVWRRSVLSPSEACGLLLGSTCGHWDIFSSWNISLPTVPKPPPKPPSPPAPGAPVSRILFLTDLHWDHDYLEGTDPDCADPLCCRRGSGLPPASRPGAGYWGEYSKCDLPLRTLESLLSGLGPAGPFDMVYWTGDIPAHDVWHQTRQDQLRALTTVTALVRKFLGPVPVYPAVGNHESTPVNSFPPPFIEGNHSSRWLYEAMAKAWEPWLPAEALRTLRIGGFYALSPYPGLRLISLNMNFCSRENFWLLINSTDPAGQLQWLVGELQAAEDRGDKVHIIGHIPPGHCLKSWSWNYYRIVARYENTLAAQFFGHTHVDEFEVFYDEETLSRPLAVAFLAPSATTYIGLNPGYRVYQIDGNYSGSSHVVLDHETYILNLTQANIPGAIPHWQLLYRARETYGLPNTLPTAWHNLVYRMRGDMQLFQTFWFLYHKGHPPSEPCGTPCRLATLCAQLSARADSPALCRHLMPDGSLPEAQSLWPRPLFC
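Fluorescence read-out (Ex 386 nm, Em 447 nm) after stopping the reaction at pH 10. Enzyme: ASM from human placenta; substrate HMU-PC0, 9 uM final; 60 min, 37 °C. Compound preincubation 10 min, ambient temperature.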
TDP1 cell noCPT: qHTS for Inhibitors of human tyrosyl-DNA phosphodiesterase 1 (TDP1): qHTS in cells in absence of CPT. Potency, µM (highest dose often 46.2 µM), inactives show at the top dose activity change, negative = growth inhibition, actives largely listed as inhibitors. 420,000 tested, 15% active. DT40 Tdp1-/- hTDP1 cells, no CPT, ATP luminescence, 48 h; note: potency is the fitted concentration of half-maximal effect; % is set by controls: 0 for no effect and ±100 for the full control effect; nearly all actives have a fitted effect of over 55% in size
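Compound effects on proliferation are scored in DT40 Tdp1-/-;hTDP1 cells in the absence of CPT. ATP levels (CellTiter-Glo luminescence) are recorded after a ≥48 hr, 37 °C incubation.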
IL-1B inflam inh: blocks inflammasome-driven IL-1 beta release. THP-1 LPS/ATP IL-1B secretion, AlphaLISA, 16 h; stronger effect = lower value. activity change, % at 57.5 µM. 360,000 tested, 4.7% active. AID 743279; in the data active = activity change below about -50%; inconclusive = mostly about -30% to -49%; note: % is set by controls: 0 for no effect and ±100 for the full control effect
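THP-1 cells pretreated 1 hr with compounds (up to 57.5 uM final), then stimulated with LPS (250 ng/mL final) plus ATP (1.25 mM final); secreted IL-1B measured by AlphaLISA after 16 hr, decreased signal indicating inhibition.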
Starred values were filed as active, the others as inactive; i = inactive; ? = inconclusive; . = no result given. Compounds with a hit are over-represented: about 19% of the library has one in this group of screens. Unless noted, calls come from the whole dose curve; as a rule, active = well fitted curve in the direction sought with a large enough effect; inconclusive = small, poorly fitted or top-dose-only effect, or another doubt; inactive = no such curve, though single readings can be large; an effect the other way counts as inactive or inconclusive.

SMILES	HepG2 viability	TGFb SMAD3 inh	TDP1 cell CPT	ASM inhibitor	TDP1 cell noCPT	IL-1B inflam inh
O=C(NCc1ccc(F)cc1)C(=O)NCC(c1cccs1)S(=O)(=O)c1cccs1 (stereo not given)	-17%	1%	?	.	?	.
CCOc1ccc(NCc2cc3cc(OC)ccc3[nH]c2=O)cc1	-12%	2%	5.8µM*	1%	21µM*	45
Cc1onc(-c2ccccc2)c1C(=O)N/N=C/c1cc2c(cc1Br)OCO2	11%	-11%	?	-3%	26µM*	-14
C[C@H]1CN(S(=O)(=O)c2ccc3c(c2)OCCO3)CCN1S(=O)(=O)c1c(F)cccc1F	-1%	?	.	3%	.	.
COC(=O)C1=CN(c2ccc(OC)cc2)C=C(C(=O)OC)C1c1cccc(F)c1	-6%	-1%	8%	410%	-10%	8
CCOc1cc(N2CCOCC2)c(OCC)cc1NC(=O)[C@H](C)N1C(=O)C2CC=CCC2C1=O (stereo not given in full)	-2%	4%	-3%	-1%	12µM*	28
c1ccc(CN=C(NCc2ccccc2)NCc2ccccc2)cc1	22µM*	?	2.3µM*	2%	2.9µM*	-80*
CCN(CC)CCC(=O)N1c2ccccc2Sc2ccc(Cl)cc21	-27%	?	15µM*	4%	?	-71*
O=C(CCNC(=O)C1CCN(S(=O)(=O)c2ccccc2)CC1)NCCc1ccc(Cl)cc1	3%	-7%	-14%	5%	-8%	-9
Cc1ccc(-c2cc(C(=O)Oc3ccc(C#N)cc3)no2)cc1	-20%	?	-27%	.	?	.
Cn1c(=O)cc(SCC(=O)NCc2ccco2)c2ccccc21	-26%	-2%	?	1%	?	16
CCC(NC(=O)CCC(=O)N1CCN(S(=O)(=O)c2ccc(C)cc2)CC1)c1ccc(C)cc1 (stereo not given)	1%	?	-22%	1%	?	-10
CCc1nc2c(OCc3cc(Cl)cc(Cl)c3)cccn2c1N(C=O)Cc1ccccc1	-73%	?	26µM*	.	?	?
c1cc(CCCc2ccncc2)ccn1	13%	15%	-5%	-2%	-8%	18
C=CCn1c(O)c(N=O)c2cc(C)ccc21	-15%	1%	-33%	3%	?	-52*
COc1ccc(NC(=O)C2=C(C)Nc3nc(CCCO)nn3C2c2ccc(O)cc2)cc1 (stereo not given)	-12%	1%	-15%	.	15%	.
Cc1ccc(C)c(SCC(=O)Nc2oc(C)c3c(C)n[nH]c(=O)c23)c1	-8%	1%	-14%	-6%	-22%	13
CCCC(=O)c1ccc(OC(=O)c2c(-c3ccccc3Cl)noc2C)cc1	-23%	-7%	?	.	?	.
COc1ccc(Oc2ccc(/C=C/C(=O)c3cccc(OC)c3)cc2[N+](=O)[O-])cc1	-2%	4%	7.3µM*	-11%	7.3µM*	-4
CC1CN(C(=O)CS(=O)(=O)Cc2ccc(Cl)cc2)CC(C)O1 (stereo not given)	-1%	-2%	-1%	2%	2%	19
OCCN(CCO)c1ccc2ccccc2c1	-6%	-8%	-23%	323%	2%	18
COc1ccc(N(C(=O)c2ccc(OC)c(OC)c2)S(=O)(=O)c2ccc(Cl)cc2)cc1	-27%	-17%	26µM*	.	21µM*	.
COc1ccc(-n2cc(-c3ccccc3)nc2SCC(=O)Nc2ccccc2C)cc1	3%	-8%	?	.	?	.
CC(C)CC(=O)C(=O)O	-3%	-17%	5%	1%	16%	13
Cc1cccc(NC(=O)c2sc3nc4c(cc3c2N)CCCCCC4)c1C	-18%	?	1.5µM*	.	0.65µM*	.
SMILES	HepG2 viability	TGFb SMAD3 inh	TDP1 cell CPT	ASM inhibitor	TDP1 cell noCPT	IL-1B inflam inh
Cc1sc2nc(CN(C(=O)NCc3ccccc3)C3CCCC3)[nH]c(=O)c2c1C	0%	-12%	?	-3%	?	?
O=C(Nc1ccc(C(=O)N2CCOCC2)cc1)C1CCC1	7%	-8%	-1%	6%	-10%	18
COc1cc(NC(=O)CSc2nc3ncccc3o2)cc(OC)c1	-47%	-1%	?	.	?	.
C=C(C)CNC(=S)Nc1sc2c(c1C(=O)OCC)CC(C)(C)OC2	-5%	-5%	23µM*	-14%	16µM*	20
CCOc1ccc(C(=O)Nc2nnc(S(=O)(=O)N(CC)c3ccccc3C)s2)cc1	-5%	-13%	?	.	?	.
Cc1cc(C)c(S(=O)(=O)N2CCN(C(=O)c3ccc(-n4nc(C)c(Cl)c4C)cc3)CC2)c(C)c1	-7%	?	23µM*	0%	16µM*	-15
Cc1ccc2c(c1)c1c(c(=O)n(-c3cccc(Cl)c3)c(=O)n1C)n2C	0%	-1%	?	.	-27%	.
CC1Sc2ccc(S(=O)(=O)CCC(=O)NC(C)c3ccccc3)cc2NC1=O (stereo not given)	0%	3%	-17%	1%	-5%	23
COc1ccccc1CNC(=O)CN(C)S(=O)(=O)c1cccc2cccnc12	9%	-1%	-3%	-1%	-17%	4
CCOc1cc(N2CCOCC2)c(OCC)cc1NC(=O)CSc1ccccc1C(=O)O	-5%	2%	?	-3%	-19%	11
C(=C\c1ccccc1)/CN1CCN(C(c2nnnn2Cc2ccccc2)C2CC2)CC1 (stereo not given)	-20%	?	16µM*	.	16µM*	?
Cc1nc2c3ccccc3nc(SCC(=O)c3ccc(Cl)cc3)n2n1	-1%	-5%	?	-10%	18µM*	2
CN(C)c1cccc(C(=O)N(C)C2CCCN(Cc3ccccc3F)C2)c1 (stereo not given)	-27%	17%	-1%	6%	?	-11
CCC(C)Nc1nc2c(c(=O)n(C)c(=O)n2C)n1Cc1ccc(Cl)cc1 (stereo not given)	-35%	-9%	13µM*	-8%	23µM*	-27
O=C1N[C@@H](c2ccccc2)COC(=O)[C@H](Cc2ccc(F)cc2)CC/C=C/C[C@H]1CC(=O)N(CCO)Cc1ccccc1	-1%	?	18µM*	-5%	15µM*	-29
O=C(NCCc1ccccc1)C1Cc2c(-c3ccccc3)ccnc2O1 (stereo not given)	-37%	0%	?	.	?	-13
